Measured values from article PMC7862700, “An all-to-all approach to the identification of sequence-specific readers for epigenetic DNA modifications on cytosine”.

Columns and labels:
Assay in all cases: DAPPL (digital affinity profiling via proximity ligation, sequencing); 10 mM Tris-HCl pH 7.5, 50 mM NaCl, 1 mM DTT, 4% glycerol, room temperature, 30 min; GST-TFs on glutathione beads, 16-mer random dsDNA library, 0.1% formaldehyde crosslink after washing; high values mean tight binding
[1] = molecular target: T1, FLI1 (Homo sapiens, UniProt Q01543 1-452); details: protein: recombinant; tags: N-terminal GST; dsDNA, one strand shown
T1 sequence: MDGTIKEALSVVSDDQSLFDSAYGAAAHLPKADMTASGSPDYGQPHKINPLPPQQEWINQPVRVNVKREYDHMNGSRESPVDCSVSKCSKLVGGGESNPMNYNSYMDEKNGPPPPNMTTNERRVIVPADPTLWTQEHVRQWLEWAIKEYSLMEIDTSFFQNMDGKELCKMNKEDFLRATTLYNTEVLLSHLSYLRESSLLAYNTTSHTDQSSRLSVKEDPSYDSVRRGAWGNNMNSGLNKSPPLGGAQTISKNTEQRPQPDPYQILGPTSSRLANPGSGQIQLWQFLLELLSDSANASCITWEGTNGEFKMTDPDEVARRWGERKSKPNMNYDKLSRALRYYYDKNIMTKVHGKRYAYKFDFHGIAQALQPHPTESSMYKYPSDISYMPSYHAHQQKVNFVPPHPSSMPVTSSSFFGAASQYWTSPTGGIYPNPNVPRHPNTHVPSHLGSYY
Summary of the method: (§1)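 Human transcription factors fused to GST were expressed in yeast, captured on glutathione beads, given DNA barcodes and pooled with a GST-only negative control. Pools were incubated with 200 nmole of a 16-mer random double-stranded DNA library in Tris/NaCl/DTT/glycerol buffer at room temperature for 30 min. They were then washed, crosslinked with 0.1% formaldehyde, proximity-ligated (BsaI/T4 ligase, 1 h, 37 °C), PCR-amplified and sequenced on an Illumina NextSeq500. Binding signal is each 6-mer's read frequency for a factor divided by its frequency for the GST control.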

[2] = molecular target: T2, ELK1 (Homo sapiens, UniProt P19419 1-428); details: protein: recombinant; tags: N-terminal GST; dsDNA, one strand shown
T2 sequence: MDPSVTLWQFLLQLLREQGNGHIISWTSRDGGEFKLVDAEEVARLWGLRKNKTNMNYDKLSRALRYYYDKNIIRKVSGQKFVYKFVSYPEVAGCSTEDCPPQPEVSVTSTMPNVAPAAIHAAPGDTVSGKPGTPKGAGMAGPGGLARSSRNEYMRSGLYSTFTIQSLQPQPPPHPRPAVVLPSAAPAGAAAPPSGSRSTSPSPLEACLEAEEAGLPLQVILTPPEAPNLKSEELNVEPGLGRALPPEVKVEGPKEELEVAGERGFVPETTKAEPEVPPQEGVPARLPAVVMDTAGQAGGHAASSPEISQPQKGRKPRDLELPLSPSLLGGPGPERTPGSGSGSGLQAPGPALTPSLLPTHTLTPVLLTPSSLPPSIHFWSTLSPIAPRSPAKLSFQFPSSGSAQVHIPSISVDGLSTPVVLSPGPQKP
Summary of the method: as §1

[3] = molecular target: T3, GABPA (Homo sapiens, UniProt Q06546 1-454); details: protein: recombinant; tags: N-terminal GST; dsDNA, one strand shown
T3 sequence: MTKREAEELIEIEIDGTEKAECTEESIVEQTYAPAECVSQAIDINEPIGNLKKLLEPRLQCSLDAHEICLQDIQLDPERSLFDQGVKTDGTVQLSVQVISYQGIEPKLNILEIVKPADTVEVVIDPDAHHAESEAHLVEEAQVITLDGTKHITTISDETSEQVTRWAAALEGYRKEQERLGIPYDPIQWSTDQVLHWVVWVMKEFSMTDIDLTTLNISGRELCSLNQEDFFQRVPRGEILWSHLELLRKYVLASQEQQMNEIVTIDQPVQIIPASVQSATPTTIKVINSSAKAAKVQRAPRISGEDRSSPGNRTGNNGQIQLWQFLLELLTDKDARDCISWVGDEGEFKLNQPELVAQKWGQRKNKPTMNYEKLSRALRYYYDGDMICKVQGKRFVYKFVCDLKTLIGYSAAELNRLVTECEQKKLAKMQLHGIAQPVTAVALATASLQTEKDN
Summary of the method: as §1

[4] = molecular target: T4, ERG (Homo sapiens, UniProt P11308 1-479); details: protein: recombinant; tags: N-terminal GST; dsDNA, one strand shown
T4 sequence: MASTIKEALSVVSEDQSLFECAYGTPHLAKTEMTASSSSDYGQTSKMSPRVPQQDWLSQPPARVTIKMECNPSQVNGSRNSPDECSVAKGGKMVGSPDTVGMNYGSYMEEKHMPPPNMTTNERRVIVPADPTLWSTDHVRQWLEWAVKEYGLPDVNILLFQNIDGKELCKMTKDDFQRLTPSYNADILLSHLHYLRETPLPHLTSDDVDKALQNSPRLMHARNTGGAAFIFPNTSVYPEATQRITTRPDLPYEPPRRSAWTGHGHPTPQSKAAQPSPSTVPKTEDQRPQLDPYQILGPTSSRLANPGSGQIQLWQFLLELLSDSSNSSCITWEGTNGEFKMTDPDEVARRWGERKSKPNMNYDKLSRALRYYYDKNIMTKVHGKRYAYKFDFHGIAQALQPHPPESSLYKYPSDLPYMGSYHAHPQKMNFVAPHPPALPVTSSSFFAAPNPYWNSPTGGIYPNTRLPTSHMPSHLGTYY
Summary of the method: as §1

[5] = molecular target: ELF1 (Homo sapiens, UniProt P32519 1-619); details: protein: recombinant; tags: N-terminal GST; dsDNA, one strand shown
Summary of the method: as §1

[6] = molecular target: T5, EHF (Homo sapiens, UniProt Q9NZC4 1-300); details: protein: recombinant; tags: N-terminal GST; dsDNA, one strand shown
T5 sequence: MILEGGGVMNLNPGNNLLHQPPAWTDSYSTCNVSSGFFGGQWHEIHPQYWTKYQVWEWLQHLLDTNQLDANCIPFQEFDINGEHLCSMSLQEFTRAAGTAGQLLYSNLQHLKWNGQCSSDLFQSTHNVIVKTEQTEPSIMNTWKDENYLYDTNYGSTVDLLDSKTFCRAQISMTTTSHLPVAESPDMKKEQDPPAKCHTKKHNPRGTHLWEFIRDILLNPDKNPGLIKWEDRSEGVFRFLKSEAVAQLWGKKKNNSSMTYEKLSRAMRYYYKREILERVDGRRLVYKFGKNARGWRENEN
Summary of the method: as §1

[7] = molecular target: SPI1 (Homo sapiens, UniProt P17947 1-270); details: protein: recombinant; tags: N-terminal GST; dsDNA, one strand shown
Summary of the method: as §1

[8] = molecular target: SPIB (Homo sapiens, UniProt Q01892 1-262); details: protein: recombinant; tags: N-terminal GST; dsDNA, one strand shown
Summary of the method: as §1

[9] = molecular target: T6, ELK3 (Homo sapiens, UniProt P41970 1-407); details: protein: recombinant; tags: N-terminal GST; dsDNA, one strand shown
T6 sequence: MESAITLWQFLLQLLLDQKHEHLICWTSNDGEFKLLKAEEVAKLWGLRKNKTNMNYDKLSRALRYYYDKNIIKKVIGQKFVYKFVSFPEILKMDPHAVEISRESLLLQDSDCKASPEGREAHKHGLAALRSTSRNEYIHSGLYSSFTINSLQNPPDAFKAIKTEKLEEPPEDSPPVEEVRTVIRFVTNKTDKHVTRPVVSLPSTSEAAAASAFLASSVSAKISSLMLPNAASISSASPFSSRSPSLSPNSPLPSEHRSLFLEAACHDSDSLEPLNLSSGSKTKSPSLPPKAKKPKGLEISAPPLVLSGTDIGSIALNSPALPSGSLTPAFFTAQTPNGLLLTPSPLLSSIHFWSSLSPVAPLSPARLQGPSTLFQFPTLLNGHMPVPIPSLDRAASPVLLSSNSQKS
Summary of the method: as §1

[10] = molecular target: T7, FEV (Homo sapiens, UniProt Q99581 1-238); details: protein: recombinant; tags: N-terminal GST; dsDNA, one strand shown
T7 sequence: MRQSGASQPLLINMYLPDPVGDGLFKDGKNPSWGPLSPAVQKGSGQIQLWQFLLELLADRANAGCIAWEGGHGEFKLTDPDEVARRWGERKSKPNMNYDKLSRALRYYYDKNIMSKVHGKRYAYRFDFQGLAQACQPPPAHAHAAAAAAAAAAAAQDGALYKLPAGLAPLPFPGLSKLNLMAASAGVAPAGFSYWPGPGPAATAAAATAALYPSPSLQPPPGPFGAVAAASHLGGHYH
Summary of the method: as §1

[11] = molecular target: ETV5 (Homo sapiens, UniProt P41161 1-510); details: protein: recombinant; tags: N-terminal GST; dsDNA, one strand shown
Summary of the method: as §1

[12] = molecular target: HSF1 (Homo sapiens, UniProt Q00613 1-529); details: protein: recombinant; tags: N-terminal GST; chain copies: 3; dsDNA, one strand shown
Summary of the method: as §1

[13] = molecular target: T8, SPIC (Homo sapiens, UniProt Q8N5J4 1-248); details: protein: recombinant; tags: N-terminal GST; dsDNA, one strand shown
T8 sequence: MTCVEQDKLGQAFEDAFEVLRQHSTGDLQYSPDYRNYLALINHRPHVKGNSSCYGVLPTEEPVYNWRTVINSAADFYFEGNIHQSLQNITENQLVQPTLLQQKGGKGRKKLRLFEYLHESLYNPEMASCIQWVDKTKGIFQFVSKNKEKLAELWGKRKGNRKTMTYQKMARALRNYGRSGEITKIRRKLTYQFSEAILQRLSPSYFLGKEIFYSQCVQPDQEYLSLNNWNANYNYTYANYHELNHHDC
Summary of the method: as §1

[14] = molecular target: ELF4 (Homo sapiens, UniProt Q99607 1-663); details: protein: recombinant; tags: N-terminal GST; dsDNA, one strand shown
Summary of the method: as §1

[15] = molecular target: T9, ELK4 (Homo sapiens, UniProt P28324-2 1-405); details: protein: recombinant; tags: N-terminal GST; dsDNA, one strand shown
T9 sequence: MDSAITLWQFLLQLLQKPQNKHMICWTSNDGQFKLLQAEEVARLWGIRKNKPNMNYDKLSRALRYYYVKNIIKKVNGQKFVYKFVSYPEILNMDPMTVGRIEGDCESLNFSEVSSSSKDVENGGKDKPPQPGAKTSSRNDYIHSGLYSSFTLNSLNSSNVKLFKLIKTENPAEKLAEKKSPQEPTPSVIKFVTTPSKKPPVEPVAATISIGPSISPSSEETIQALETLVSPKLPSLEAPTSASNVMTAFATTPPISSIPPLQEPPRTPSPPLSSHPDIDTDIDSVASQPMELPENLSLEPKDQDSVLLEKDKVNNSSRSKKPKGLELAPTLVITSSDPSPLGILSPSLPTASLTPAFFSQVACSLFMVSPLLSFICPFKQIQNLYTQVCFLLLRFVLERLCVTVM
Summary of the method: as §1

[16] = molecular target: T10, ETV2 (Homo sapiens, UniProt O00321 1-342); details: protein: recombinant; tags: N-terminal GST; dsDNA, one strand shown
T10 sequence: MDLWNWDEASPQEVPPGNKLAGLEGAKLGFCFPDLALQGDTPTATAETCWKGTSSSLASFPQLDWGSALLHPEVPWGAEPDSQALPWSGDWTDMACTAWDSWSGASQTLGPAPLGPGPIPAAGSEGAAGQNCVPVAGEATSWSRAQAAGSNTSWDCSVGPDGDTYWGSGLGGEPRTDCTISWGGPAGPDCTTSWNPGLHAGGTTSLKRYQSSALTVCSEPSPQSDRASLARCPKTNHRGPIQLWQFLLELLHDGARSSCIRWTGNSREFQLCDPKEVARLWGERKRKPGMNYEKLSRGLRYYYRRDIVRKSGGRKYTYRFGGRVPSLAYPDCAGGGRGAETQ
Summary of the method: as §1

[17] = molecular target: T11, ELF3 (Homo sapiens, UniProt P78545 1-371); details: protein: recombinant; tags: N-terminal GST; dsDNA, one strand shown
T11 sequence: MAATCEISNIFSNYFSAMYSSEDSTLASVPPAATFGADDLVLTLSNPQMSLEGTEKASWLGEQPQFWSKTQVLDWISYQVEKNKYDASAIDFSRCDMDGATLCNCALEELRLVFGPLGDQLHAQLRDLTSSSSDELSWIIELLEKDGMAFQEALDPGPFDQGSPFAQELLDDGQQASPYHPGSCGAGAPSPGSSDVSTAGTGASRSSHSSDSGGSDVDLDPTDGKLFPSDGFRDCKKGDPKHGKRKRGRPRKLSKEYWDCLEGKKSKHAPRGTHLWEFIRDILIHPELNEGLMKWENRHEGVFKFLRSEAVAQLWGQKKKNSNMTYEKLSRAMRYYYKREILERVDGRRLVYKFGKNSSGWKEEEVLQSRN
Summary of the method: as §1

[18] = molecular target: CRX (Homo sapiens, UniProt O43186 1-299); details: protein: recombinant; tags: N-terminal GST; dsDNA, one strand shown
Summary of the method: as §1

[19] = molecular target: ETV1 (Homo sapiens, UniProt P50549 1-477); details: protein: recombinant; tags: N-terminal GST; dsDNA, one strand shown
Summary of the method: as §1

Sequence of ELF1 (P32519 whole entry): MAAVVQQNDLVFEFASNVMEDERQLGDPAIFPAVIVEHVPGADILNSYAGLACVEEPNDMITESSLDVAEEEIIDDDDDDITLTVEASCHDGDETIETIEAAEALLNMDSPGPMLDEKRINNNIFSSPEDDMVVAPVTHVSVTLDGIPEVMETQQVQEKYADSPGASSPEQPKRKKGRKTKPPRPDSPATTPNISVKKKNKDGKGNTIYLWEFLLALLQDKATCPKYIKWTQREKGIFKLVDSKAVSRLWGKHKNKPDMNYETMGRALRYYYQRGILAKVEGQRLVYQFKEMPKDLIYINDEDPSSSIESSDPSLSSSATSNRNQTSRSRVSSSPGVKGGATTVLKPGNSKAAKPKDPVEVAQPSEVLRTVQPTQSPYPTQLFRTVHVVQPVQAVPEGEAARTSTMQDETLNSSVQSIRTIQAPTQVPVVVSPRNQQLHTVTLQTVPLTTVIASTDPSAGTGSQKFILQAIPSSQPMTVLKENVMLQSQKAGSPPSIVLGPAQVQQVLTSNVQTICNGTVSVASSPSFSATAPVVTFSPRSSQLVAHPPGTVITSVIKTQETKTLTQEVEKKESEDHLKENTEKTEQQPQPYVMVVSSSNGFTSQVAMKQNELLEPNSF
Sequence of ELF4 (Q99607 whole entry): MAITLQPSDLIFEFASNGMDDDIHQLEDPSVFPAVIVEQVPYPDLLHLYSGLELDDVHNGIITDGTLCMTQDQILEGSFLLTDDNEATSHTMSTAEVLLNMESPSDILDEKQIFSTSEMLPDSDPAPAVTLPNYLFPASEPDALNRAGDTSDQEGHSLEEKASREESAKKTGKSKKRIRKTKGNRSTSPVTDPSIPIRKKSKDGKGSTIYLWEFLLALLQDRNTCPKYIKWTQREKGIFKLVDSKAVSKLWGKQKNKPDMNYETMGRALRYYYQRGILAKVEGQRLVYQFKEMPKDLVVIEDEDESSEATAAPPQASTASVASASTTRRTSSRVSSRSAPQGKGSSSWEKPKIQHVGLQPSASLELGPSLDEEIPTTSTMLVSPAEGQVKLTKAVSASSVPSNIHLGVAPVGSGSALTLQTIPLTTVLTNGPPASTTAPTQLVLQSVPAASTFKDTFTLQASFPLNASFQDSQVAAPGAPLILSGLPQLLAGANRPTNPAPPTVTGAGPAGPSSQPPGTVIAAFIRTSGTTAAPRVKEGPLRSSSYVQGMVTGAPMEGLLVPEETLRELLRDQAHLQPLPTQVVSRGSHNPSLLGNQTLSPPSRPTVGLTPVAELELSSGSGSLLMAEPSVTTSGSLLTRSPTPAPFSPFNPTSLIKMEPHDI
Sequence of HSF1 (Q00613 whole entry): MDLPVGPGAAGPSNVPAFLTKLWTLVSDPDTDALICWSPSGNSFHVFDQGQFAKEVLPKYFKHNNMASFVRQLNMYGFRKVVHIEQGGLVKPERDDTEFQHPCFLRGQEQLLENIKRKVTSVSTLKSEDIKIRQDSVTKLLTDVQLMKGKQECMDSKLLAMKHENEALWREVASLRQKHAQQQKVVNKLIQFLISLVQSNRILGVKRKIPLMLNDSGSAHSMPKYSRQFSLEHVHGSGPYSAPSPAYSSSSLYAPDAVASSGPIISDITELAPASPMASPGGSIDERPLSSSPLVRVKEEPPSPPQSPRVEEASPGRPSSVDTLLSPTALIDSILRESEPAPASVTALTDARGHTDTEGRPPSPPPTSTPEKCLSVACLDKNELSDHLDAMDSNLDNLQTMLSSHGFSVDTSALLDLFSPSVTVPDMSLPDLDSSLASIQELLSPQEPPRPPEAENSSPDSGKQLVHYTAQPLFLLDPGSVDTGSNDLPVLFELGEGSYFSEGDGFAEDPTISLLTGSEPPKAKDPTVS
Sequence of SPIB (Q01892 whole entry): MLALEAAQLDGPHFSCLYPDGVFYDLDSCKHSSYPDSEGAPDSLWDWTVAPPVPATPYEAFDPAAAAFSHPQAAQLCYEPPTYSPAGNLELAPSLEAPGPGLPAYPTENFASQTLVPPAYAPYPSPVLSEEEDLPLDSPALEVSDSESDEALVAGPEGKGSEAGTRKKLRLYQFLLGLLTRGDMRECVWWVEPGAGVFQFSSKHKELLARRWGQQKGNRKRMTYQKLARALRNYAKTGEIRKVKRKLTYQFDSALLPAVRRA
Sequence of ETV1 (P50549 whole entry): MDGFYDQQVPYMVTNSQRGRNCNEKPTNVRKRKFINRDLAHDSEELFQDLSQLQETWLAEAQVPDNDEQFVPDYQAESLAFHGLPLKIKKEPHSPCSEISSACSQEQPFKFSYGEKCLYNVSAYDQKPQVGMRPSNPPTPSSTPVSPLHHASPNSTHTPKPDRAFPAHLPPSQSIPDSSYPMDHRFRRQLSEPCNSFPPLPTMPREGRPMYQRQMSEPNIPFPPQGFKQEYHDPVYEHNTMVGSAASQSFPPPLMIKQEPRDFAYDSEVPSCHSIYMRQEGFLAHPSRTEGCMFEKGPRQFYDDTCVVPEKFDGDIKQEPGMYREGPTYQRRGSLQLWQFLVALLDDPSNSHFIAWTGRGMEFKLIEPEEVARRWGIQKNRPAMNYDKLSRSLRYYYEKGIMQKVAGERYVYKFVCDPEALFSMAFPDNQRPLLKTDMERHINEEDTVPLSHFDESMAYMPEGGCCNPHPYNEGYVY
Sequence of CRX (O43186 whole entry): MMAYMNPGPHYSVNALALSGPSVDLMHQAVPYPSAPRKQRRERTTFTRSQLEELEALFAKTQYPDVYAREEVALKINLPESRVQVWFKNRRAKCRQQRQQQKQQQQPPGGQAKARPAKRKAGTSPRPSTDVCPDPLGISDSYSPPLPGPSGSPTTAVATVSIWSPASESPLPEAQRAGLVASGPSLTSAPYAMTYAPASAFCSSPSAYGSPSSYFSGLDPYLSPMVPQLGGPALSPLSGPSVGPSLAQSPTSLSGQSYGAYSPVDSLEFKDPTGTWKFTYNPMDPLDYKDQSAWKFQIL
Sequence of ETV5 (P41161 whole entry): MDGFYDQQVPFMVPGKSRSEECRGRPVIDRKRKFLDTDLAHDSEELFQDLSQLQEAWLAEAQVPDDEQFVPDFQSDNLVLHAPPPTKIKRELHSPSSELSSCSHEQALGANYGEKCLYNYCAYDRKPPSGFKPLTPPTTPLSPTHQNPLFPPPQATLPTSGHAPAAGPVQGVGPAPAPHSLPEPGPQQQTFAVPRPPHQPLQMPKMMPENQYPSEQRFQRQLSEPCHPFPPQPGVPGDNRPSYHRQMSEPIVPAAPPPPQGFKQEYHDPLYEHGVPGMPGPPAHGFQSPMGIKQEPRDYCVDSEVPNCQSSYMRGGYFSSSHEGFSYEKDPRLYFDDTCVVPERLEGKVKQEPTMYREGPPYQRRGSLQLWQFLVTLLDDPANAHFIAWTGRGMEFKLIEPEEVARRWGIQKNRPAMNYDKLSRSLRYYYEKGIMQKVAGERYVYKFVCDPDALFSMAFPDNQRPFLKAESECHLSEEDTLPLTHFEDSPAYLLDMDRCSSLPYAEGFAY

Sequence: TCTGCT
- binding signal [1]: 1.26 fold enrichment (6-mer frequency, TF over GST control)
- binding signal [2]: 1.3 fold enrichment (6-mer frequency, TF over GST control)
- binding signal [3]: 1.33 fold enrichment (6-mer frequency, TF over GST control)
- binding signal [4]: 1.22 fold enrichment (6-mer frequency, TF over GST control)
- binding signal [5]: 1.45 fold enrichment (6-mer frequency, TF over GST control)
- binding signal [6]: 1.55 fold enrichment (6-mer frequency, TF over GST control)
- binding signal [7]: 1.27 fold enrichment (6-mer frequency, TF over GST control)
- binding signal [8]: 1.22 fold enrichment (6-mer frequency, TF over GST control)
- binding signal [9]: 1.2 fold enrichment (6-mer frequency, TF over GST control)
- binding signal [10]: 1.28 fold enrichment (6-mer frequency, TF over GST control)
- binding signal [11]: 1.29 fold enrichment (6-mer frequency, TF over GST control)
- binding signal [12]: 1.33 fold enrichment (6-mer frequency, TF over GST control)
- binding signal [13]: 1.43 fold enrichment (6-mer frequency, TF over GST control)
- binding signal [14]: 1.3 fold enrichment (6-mer frequency, TF over GST control)
- binding signal [15]: 1.57 fold enrichment (6-mer frequency, TF over GST control)
- binding signal [16]: 1.53 fold enrichment (6-mer frequency, TF over GST control)
- binding signal [17]: 1.11 fold enrichment (6-mer frequency, TF over GST control)
- binding signal [18]: 1.33 fold enrichment (6-mer frequency, TF over GST control)
- binding signal [19]: 1.32 fold enrichment (6-mer frequency, TF over GST control)
